Source: PubChem BioAssay AID1159580 (chemical genetic matrix, 2015)
“And” between values parts separate entries of the source, which are not always exact repeats. Identical values can stand only once. Out of some 5,500 compounds screened, about 2,000 (36%) were called active. Roughly 18% stayed inconclusive and do not appear here. No stated cut-off is given here; in the data, active means normalized growth mostly below about 0.91 (no sharp cut-off); inconclusive means no clear call, values can overlap the other calls; inactive means mostly above about 0.92. The list shows a part of the results.

Experiment: chemical genetic growth profiling, strain panel (AID 1159580);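 further: tested at 20 µM; growth read once vehicle control cultures reached saturation at 30 °C; 1 = growth at the plate median or of vehicle wells; lower values mean less growth of the strain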
Details: S. cerevisiae deletion strains, growth OD

Measured: normalized growth

CCN(CC)Cc1ccc(Nc2ccnc3cc(Cl)ccc23)cc1O
inactive: locus YAL021C, strain ccr4, active compounds read low 0.986 | locus YAL026C, strain drs2, active compounds read low 1.03 | locus YAL030W, strain snc1, active compounds read low 1 | locus YBL061C, strain skt5, active compounds read low 1.03 | locus YBR009C, strain hhf1, active compounds read low 0.96 | locus YBR021W, strain FUR4, active compounds read low 0.995 | locus YBR023C, strain chs3, active compounds read low 1.03 | locus YBR171W, strain sec66, active compounds read low 1.05 | locus YBR229C, strain ROT2, active compounds read low 1 | locus YBR231C, strain swc5, active compounds read low 0.989 | locus YBR279W, strain paf1, active compounds read low 1.01 | locus YCL011C, strain gbp2, active compounds read low 1 | locus YCL016C, strain dcc1, active compounds read low 1.02 | locus YCL029C, strain bik1, active compounds read low 1 | locus YCL061C, strain MRC1, active compounds read low 1.01 | locus YCL069W, strain vba3, active compounds read low 1.02 | locus YCR088W, strain abp1, active compounds read low 1.03 | locus YDL005C, strain med2, active compounds read low 1.04 | locus YDL035C, strain GPR1, active compounds read low 1.01 | locus YDL040C, strain nat1, active compounds read low 1 | locus YDL074C, strain BRE1, active compounds read low 1 | locus YDL101C, strain DUN1, active compounds read low 1.01 | locus YDL185W, strain tfp1, active compounds read low 0.997 | locus YDL192W, strain arf1, active compounds read low 0.999 | locus YDR001C, strain nth1, active compounds read low 1.03 | locus YDR069C, strain doa4, active compounds read low 1.01 | locus YDR101C, strain arx1, active compounds read low 0.988 | locus YDR137W, strain rgp1, active compounds read low 1.07 | locus YDR150W, strain NUM1, active compounds read low 1.01 | locus YDR159W, strain sac3, active compounds read low 0.941 | locus YDR162C, strain NBP2, active compounds read low 1.02 | locus YDR195W, strain ref2 0.971 | locus YDR297W, strain sur2, active compounds read low 1.02 | locus YDR318W, strain mcm21, active compounds read low 1 | locus YDR334W, strain swr1, active compounds read low 1.02 | locus YDR335W, strain msn5, active compounds read low 1.03 | locus YDR388W, active compounds read low 0.998 | locus YDR502C, strain sam2, active compounds read low 0.997 | locus YEL003W, strain gim4, active compounds read low 1.01 | locus YEL037C, strain rad23, active compounds read low 1.03 | locus YEL061C, strain CIN8 (second series), active compounds read low 1.01 | locus YEL061C, strain CIN8, active compounds read low 1 | locus YER015W, strain faa2, active compounds read low 1 | locus YER016W, strain bim1, active compounds read low 1.03 | locus YER110C, active compounds read low 0.999 | locus YER111C, strain swi4, active compounds read low 1.03 | locus YER155C, strain BEM2 (second series), active compounds read low 0.865 | locus YER155C, strain BEM2, active compounds read low 1 | locus YER167W, strain BCK2, active compounds read low 1.01 | locus YFR010W, strain ubp6, active compounds read low 0.992 | locus YGL078C, strain dbp3, active compounds read low 1 | locus YGL086W, strain mad1, active compounds read low 0.996 | locus YGL167C, strain pmr1, active compounds read low 1.01 | locus YGL173C, strain kem1, active compounds read low 0.991 | locus YGL227W, strain vid30, active compounds read low 1.01 | locus YGL240W, strain doc1, active compounds read low 0.958 | locus YGL248W, strain PDE1, active compounds read low 1.01 | locus YGL253W, strain hxk2, active compounds read low 1.01 | locus YGR078C, strain PAC10, active compounds read low 1 | locus YGR135W, strain pre9, active compounds read low 0.994 | locus YGR229C, strain SMI1, active compounds read low 1.02 | locus YGR252W, strain gcn5, active compounds read low 0.96 | locus YHR013C, strain ard1, active compounds read low 0.96 | locus YHR027C, strain rpn1, active compounds read low 1.01 | locus YHR030C, strain SLT2, active compounds read low 1.01 | locus YHR079C, strain IRE1 (second series), active compounds read low 0.999 | locus YHR079C, strain IRE1, active compounds read low 1.07 | locus YHR094C, strain hxt1, active compounds read low 0.998 | locus YHR129C, strain ARP1, active compounds read low 1 | locus YHR142W, strain chs7, active compounds read low 1.03 | locus YHR200W, strain rpn10, active compounds read low 0.997 | locus YIL066C, strain RNR3, active compounds read low 1.02 | locus YIL073C, strain SPO22, active compounds read low 1.01 | locus YIL125W, strain kgd1, active compounds read low 1 | locus YIR030C, strain dcg1, active compounds read low 0.997 | locus YJL092W, strain hpr5, active compounds read low 1.01 | locus YJL095W, strain BCK1 (second series), active compounds read low 1.01 | locus YJL095W, strain BCK1, active compounds read low 1 and 1.05 | locus YJL115W, strain asf1, active compounds read low 1.04 | locus YJL129C, strain trk1, active compounds read low 1.01 | locus YJL134W, strain LCB3, active compounds read low 1.01 | locus YJL154C, strain vps35, active compounds read low 1.02 | locus YJL164C, strain tpk1, active compounds read low 1 | locus YJL166W, strain qcr8, active compounds read low 0.992 | locus YJL168C, strain set2, active compounds read low 1 | locus YJL187C, strain SWE1 (second series), active compounds read low 1 | locus YJR043C, strain POL32, active compounds read low 0.996 | locus YJR066W, strain TOR1, active compounds read low 0.992 | locus YJR075W, strain HOC1, active compounds read low 1.01 | locus YKL009W, strain mrt4, active compounds read low 0.997 | locus YKL068W, active compounds read low 0.996 | locus YKL085W, strain MDH1 (second series), active compounds read low 0.995 | locus YKL085W, strain MDH1, active compounds read low 0.995 | locus YKL160W, strain elf1, active compounds read low 1.04 | locus YKL190W, strain CNB1, active compounds read low 1.01 | locus YKR001C, strain vps1, active compounds read low 0.999 | locus YKR026C, strain gcn3, active compounds read low 1.03 | locus YKR091W, strain srl3, active compounds read low 1.02 | locus YLL001W, strain dnm1, active compounds read low 1.01 | locus YLL026W, active compounds read low 1.02 | locus YLL041C, strain sdh2, active compounds read low 1.03 | locus YLR027C, strain aat2, active compounds read low 1.01 | locus YLR039C, strain RIC1, active compounds read low 1.01 | locus YLR058C, strain SHM2, active compounds read low 1.01 | locus YLR102C, strain apc9, active compounds read low 0.993 | locus YLR113W, strain HOG1, active compounds read low 1.06 | locus YLR221C, strain rsa3, active compounds read low 0.987 | locus YLR258W, strain gsy2, active compounds read low 1.03 | locus YLR262C, strain YPT6 (second series), active compounds read low 1.02 | locus YLR262C, strain YPT6, active compounds read low 1.06 | locus YLR268W, strain sec22, active compounds read low 0.993 | locus YLR320W, strain mms22, active compounds read low 0.939 | locus YLR330W, strain CHS5, active compounds read low 1.01 | locus YLR342W, strain FKS1 (second series), active compounds read low 0.984 | locus YLR342W, strain FKS1, active compounds read low 1.01 | locus YLR357W, strain rsc2, active compounds read low 1.06 | locus YLR370C, strain arc18, active compounds read low 1.02 | locus YLR371W, strain rom2, active compounds read low 1 | locus YLR384C, strain iki3, active compounds read low 1.01 | locus YLR418C, strain cdc73, active compounds read low 0.98 | locus YML016C, strain PPZ1, active compounds read low 1 | locus YML032C, strain rad52, active compounds read low 0.99 | locus YML120C, strain ndi1, active compounds read low 1.02 | locus YML124C, strain tub3, active compounds read low 1.01 | locus YMR058W, strain fet3, active compounds read low 0.93 | locus YMR078C, strain ctf18, active compounds read low 1 | locus YMR125W, strain sto1, active compounds read low 1.05 | locus YMR129W, active compounds read low 1.02 | locus YMR205C, strain PFK2, active compounds read low 0.983 | locus YMR223W, strain ubp8, active compounds read low 1 | locus YMR231W, strain pep5, active compounds read low 1.01 | locus YMR307W, strain GAS1, active compounds read low 1.01 | locus YNL067W, strain RPL9B, active compounds read low 1 | locus YNL071W, strain lat1, active compounds read low 1.03 | locus YNL128W, strain TEP1, active compounds read low 1.02 | locus YNL153C, strain GIM3, active compounds read low 0.987 | locus YNL183C, strain NPR1, active compounds read low 1 | locus YNL209W, strain ssb2, active compounds read low 1.01 | locus YNL233W, strain BNI4, active compounds read low 1 | locus YNL248C, strain rpa49, active compounds read low 1.03 | locus YNL250W, strain rad50, active compounds read low 0.997 | locus YNL271C, strain bni1, active compounds read low 1.03 | locus YNL298W, strain CLA4, active compounds read low 1.01 | locus YNL307C, strain MCK1, active compounds read low 0.997 | locus YNL322C, strain KRE1 (second series), active compounds read low 1.05 | locus YNR049C, strain mso1, active compounds read low 1.01 | locus YNR052C, strain pop2, active compounds read low 1 | locus YOL006C, strain TOP1, active compounds read low 1.04 | locus YOL012C, strain htz1 1.13 | locus YOL147C, strain pex11, active compounds read low 0.996 | locus YOR001W, strain rrp6, active compounds read low 0.995 | locus YOR061W, strain CKA2, active compounds read low 1.01 | locus YOR069W, strain VPS5, active compounds read low 1 | locus YOR070C, strain gyp1, active compounds read low 1.02 | locus YOR080W, strain dia2, active compounds read low 1.01 | locus YOR083W, strain WHI5, active compounds read low 0.986 | locus YOR106W, strain vam3, active compounds read low 1.05 | locus YOR136W, strain idh2, active compounds read low 0.995 | locus YOR144C, strain elg1, active compounds read low 0.99 | locus YOR184W, strain ser1, active compounds read low 0.992 | locus YOR231W, strain MKK1, active compounds read low 1.05 | locus YOR265W, strain rbl2, active compounds read low 1 | locus YOR270C, strain vph1, active compounds read low 1.05 | locus YOR290C, strain snf2, active compounds read low 1.02 | locus YOR316C, strain cot1, active compounds read low 0.997 | locus YPL051W, strain arl3, active compounds read low 1.01 | locus YPL078C, strain atp4, active compounds read low 1.03 | locus YPL106C, strain sse1, active compounds read low 1.05 | locus YPL240C, strain hsp82, active compounds read low 1.02 | locus YPL241C, strain CIN2, active compounds read low 1.01 | locus YPL256C, strain CLN2, active compounds read low 1.01 | locus YPR119W, strain clb2, active compounds read low 1 | locus YPR141C, strain kar3, active compounds read low 1.01 | locus YPR163C, strain tif3, active compounds read low 1.01 | locus YPR167C, strain met16, active compounds read low 1 | strain wtn01, active compounds read low 1
active: locus YDR392W, strain spt3, active compounds read low 0.737
